# Source: PubChem BioAssay (National Center for Advancing Translational Sciences (NCATS))
# HT1080 IDH1KD tx – qHTS for induction of synthetic lethality in tumor cells producing 2HG: qHTS for the HT-1080-IDH1KD cell line; hit rate 2% among 360,000; HT-1080 IDH1 knockdown viability, ATP luminescence, 48 h; AID 686971, 2013; Potency, µM (doses to about 46.1 µM), inactives show at the highest dose activity, negative = toxicity, usual class: cytotoxic;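 also: 0% = DMSO wells and -100% = cell-free medium wells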
#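 CellTiter-Glo luminescence after 48 h compound exposure at 37 degrees C of IDH1-knockdown HT-1080 cells in 5% FBS RPMI. %Activity scaled between DMSO wells and cell-free media wells, with curves fitted and assigned curve classes.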
# ATXN viability – Viability Counterscreen for Primary qHTS for Inhibitors of ATXN expression | S2 cells (HEK-293 line with an ATXN2-luciferase reporter) viability, CellTiter-Fluor protease fluorescence, 24 h | Potency, µM (highest dose often 56.7 µM), usual class: cytotoxic | hit rate 0.49% among 400,000; also: nearly all actives have a fitted effect of over 40% in size
# KB-3-1 tox – qHTS assay for MDR1-selective chemotherapeutics: Primary screen using the parental adenocarcinoma cell KB-3-1; KB-3-1 viability, CellTiter-Glo ATP luminescence, 72 h; Potency, µM (doses to about 46.1 µM), actives largely listed as cytotoxic; hit rate 1.4% among 400,000; AID 1347075, 2019; also: % is scaled to controls: 0 for no effect and ±100 for the full control effect; nearly all actives have a fitted effect of over 60% in size
#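 Viability of parental KB-3-1 cells, measured by CellTiter-Glo luminescence, followed a 72 h incubation at 37 °C with pinned compounds in phenol-red-free DMEM containing 10% FBS.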
# ATXN2 expr inh – Primary qHTS for Inhibitors of ATXN expression; HEK-293 ATXN2-luciferase reporter, luminescence, 24 h; AID 1745845, 2022; hit rate 0.72% among 360,000; Potency, µM (titrated, usually from 57 µM), inactives show top-dose activity change, negative = inhibition, most hits filed as inhibitors; also: % is scaled to controls: 0 for no effect and ±100 for the full control effect; nearly all actives have a fitted effect of over 55% in size
#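 ATXN2-luciferase reporter cells (luciferase flanked by upstream and downstream ATXN2 gene portions) were treated 24 h at 37 °C with compounds at up to 57 uM. SteadyGlo luminescence gave expression; GF-AFC fluorescence gave viability.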
# HT1080-NT tox – qHTS for induction of synthetic lethality in tumor cells producing 2HG: qHTS for the HT-1080-NT fibrosarcoma cell line | HT-1080-NT fibrosarcoma viability, CellTiter-Glo ATP luminescence, 48 h | Potency, µM (doses to about 46.1 µM), without a hit: at the highest dose activity, negative = less viability, most hits filed as cytotoxic | hit rate 1.6% among 360,000 | AID 686970, 2013;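 also: NT is the 2HG producing partner of a matched IDH1 knockdown line; 0% = DMSO-treated cells and -100% = media-only wells without cells; nearly all actives have a fitted effect of over 55% in size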
#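 Compounds were tested in concentration-response format on HT-1080-NT cells for 48 hours at 37 degrees C. Cell viability came from CellTiter-Glo luminescence; curves were classified by r2, response magnitude and activity.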
# KB-V1 MDR tox – qHTS assay for MDR1-selective chemotherapeutics: Primary screen using the drug-selected MDR subline cells KB-V1. KB-V1 MDR cells viability, CellTiter-Glo, 72 h. Potency, µM (doses to about 46.1 µM), most hits filed as cytotoxic. hit rate 3.4% among 400,000. AID 1347076, 2019; also: % is scaled to controls: 0 for no effect and ±100 for the full control effect; nearly all actives have a fitted effect of over 60% in size
#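 KB-V1 cells (P-gp-expressing MDR subline of KB-3-1) in phenol-red-free DMEM with 10% FBS were exposed to library compounds over a concentration series for 72 h at 37 degrees C. Viability read by CellTiter-Glo luminescence; concentration-effect curves fitted after normalization.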
# * hit, by the source's call; i = inactive; ? = inconclusive; · = not tested or not shown; ! = not confirmed by another sample; [ ] = dose if it differs, or a comment. Only some compounds are listed: those with a hit (about 6.2% of all), similar ones and a draw of the others. Calls follow the shape of the dose curve; as a rule, active = well fitted curve in the direction sought with a large enough effect; inconclusive = small, poorly fitted or top-dose-only effect, or another doubt; inactive = no such curve, though single readings can be large; an effect the other way counts as inactive or inconclusive. Potency is read from the fitted curve at half-maximal effect.
SMILES,HT1080 IDH1KD tx,ATXN viability,KB-3-1 tox,ATXN2 expr inh,HT1080-NT tox,KB-V1 MDR tox
O=C(NCCOc1ccccc1)c1cc([N+](=O)[O-])ccc1N1CCOCC1,7.31µM*,?,?,-24.8%,?,?
O=c1c2ccccc2nc2c3ccccc3cnn12,4.9%,i,i,12.4%,12.9%,i
COc1ccc(Nc2nc(N)c([N+](=O)[O-])c(NC3CCCCC3)n2)cc1,?,·,i,?,16.4µM*,?
CCCn1c(NC(=S)Nc2ccccc2)nc2ccccc21,-5.7%,i,?,-3.6%,-5.1%,16.4µM*
COCCCNC(=O)c1nn(-c2ccc(C)cc2)c(=O)n(C)c1=O,·,i,i,0.9%,·,?
COC(=O)c1cc(CNC(=O)c2ccncc2)cc(NC(=O)c2ccccc2Cl)c1,·,i,·,·,·,·
COc1cc(/C=C2\SC(=Nc3ccccc3)N(Cc3ccco3)C2=O)ccc1OC(C)C(=O)O (stereo not given),1.2%,i,?,-1.4%,-11.6%,i
CCc1cccc(CC)c1NC(=O)/C(C#N)=C/c1ccccc1C(F)(F)F,?,·,?,?,23.1µM*,?
CCCCCCCCCCCCCCCC[n+]1ccc(/C=N/O)cc1,23.1µM*,?,2.91µM*,?,20.6µM*,i
COc1cccc(C(=O)NCC2Cc3c(F)ccc(-c4ncccn4)c3O2)c1OC (stereo not given),·,i,·,·,·,·
COc1cc(/C=C/C(C)=O)cc(OC)c1OC,0.2%,i,23.1µM*,35.4%,-8.5%,i
Cc1ccc2nc(C)cc(Nc3ccc([N+](=O)[O-])cc3)c2c1,?,?,?,?,-13.0%,i
CN(CC(=O)Nc1c(Cl)cccc1Cl)C(=O)c1cc2ccccc2cc1O,-12.2%,i,i,4.1%,-10.9%,i
ClC(Cl)(Cl)c1nc2ccccc2n2nncc12,7.31µM*,?,?,12.6µM*,6.51µM*,i
C/C(=N\NC(=O)C(C)Oc1ccc([N+](=O)[O-])cc1)c1ccccn1 (stereo not given),2.24µM*,7.08µM*,8.2µM*,?,2.24µM*,5.17µM*
CCCc1ccc2oc(C(=O)NCCN3CCCC(C(N)=O)C3)c(C)c2c1 (stereo not given),-16.1%,i,i,·,-19.1%,i
Cc1[nH][nH]c(=O)c1C(c1c(C)[nH][nH]c1=O)c1cn(Cc2ccccc2Cl)c2ccccc12,18.4µM*,i,7.31µM*,-24.2%,?,18.4µM*
Cc1ccc(NC(=O)CSc2nnc(-c3ccco3)c(-c3ccco3)n2)cc1,5.17µM*,i,5.8µM*,-11.3%,7.31µM*,5.17µM*
CCCCn1cc(S(=O)(=O)c2ccc(C)c(C)c2)c(=O)c2cc(F)c(N3CCN(C)CC3)cc21,·,·,i,·,·,i
O=C(NCc1ccccc1)c1cccc(COc2ccc3c(c2)CCC3)c1,-8.8%,i,i,0.0%,-3.2%,16.4µM*
Cc1cc(CNC(=O)c2cnn(-c3nccc(-c4cc(C)sc4C)n3)c2C2CC2)on1,·,i,·,·,·,·
Cc1[nH]n(-c2ccc([N+](=O)[O-])cc2)c(=O)c1C=NCCc1c(C)[nH]c2ccccc12,-23.2%,i,i,?,-22.6%,16.4µM*
O=C(C=Cc1c(C(=O)O)[nH]c2cc(Cl)cc(Cl)c12)Nc1ccccc1,·,·,·,6.7%,·,·
O=[N+]([O-])c1ccc(N2CCOCC2)c(S(=O)(=O)N2CCOCC2)c1,-0.3%,?,i,8.8%,-0.7%,i
CCOc1ccc(C(CN2CCOCC2)C(C)=O)cc1OC (stereo not given),10.3µM*,i,?,?,20.6µM*,?
SMILES,HT1080 IDH1KD tx,ATXN viability,KB-3-1 tox,ATXN2 expr inh,HT1080-NT tox,KB-V1 MDR tox
COc1ccc(/C=C/C(=O)c2ccccc2O)cc1,0.5%,i,i,55.8%,10.1%,i
CCOC(=O)C1=C(O)/C(=C/c2cn(CC(=O)NCC3CCCO3)c3ccccc23)SC1=Nc1ccc(C)cc1 (stereo not given),?,?,i,10µM*,?,i
Cc1cccc(C(=O)Nc2ccc(N3CCN(c4ccc(C(F)(F)F)cn4)CC3)nc2)c1,7.9%,i,i,-16.1%,-6.0%,i
COc1cc(C(=O)NC(=S)Nc2ccc([N+](=O)[O-])cc2)cc(OC)c1OC,-8.7%,i,i,-4.7%,-4.6%,i
CCn1c(NC(=S)Nc2ccccc2)nc2ccccc21,-14.1%,i,i,20.4%,?,i
COc1cccc(CNC(=O)C2CCCCN2S(=O)(=O)c2ccc(F)cc2)c1 (stereo not given),·,i,i,-9.6%,·,i
COCCN=c1scc(-c2ccco2)n1/N=C/c1ccc(O)c(O)c1O,-13.6%,i,i,-14.3%,-8.3%,?
CCN(CC)C(C)C(=O)Nc1c2c(cc3c1CCC3)CCC2 (stereo not given),1.2%,i,i,-19.0%,-0.2%,9.2µM*
COc1cc(C(=O)NNC(=O)c2ccc3ccccc3n2)cc(OC)c1OC,?,i,?,?,?,i
CC(C)Oc1cccc(C(=O)C2CCCN(Cc3cccn3-c3ccccn3)C2)c1 (stereo not given),20.6µM*,?,?,-20.0%[11.3 µM],23.1µM*,?
O=C(Nc1ccc(F)cc1F)c1cc(S(=O)(=O)N2CCCCC2)c[nH]1,·,?,18.4µM*,-26.7%,·,?
Cc1cc(S(=O)(=O)Nc2ccc(N(C)C)cc2)c(C)s1,-26.0%,i,i,3.9%,-11.2%,16.4µM*
CC1(C)NC(=O)N(CCOCCOc2cccc(Oc3ccccc3)c2)C1=O,-17.8%,i,i,-1.1%,-16.5%,i
O=C(/C=C/c1cccc(Cl)c1)c1ccc([N+](=O)[O-])o1,?,8.91µM*,?,4.47µM*,?,i
COc1ccc(S(=O)(=O)N2CCN(c3ccccn3)CC2)c(OC)c1,-0.4%,i,i,·,6.9%,i
Cc1cnn(CCC(=O)NNC(=S)NCC(C)C)c1,23.5%,i,i,9.6%,13.1%,i
Cn1nc(-c2ccc(N3CCCCC3)c(NC(=O)c3ccco3)c2)c2ccccc2c1=O,13.7%,?,8.2µM*,?,11.7%,?
COc1ccccc1NC(=O)C1=C(C)Nc2ncnn2C1c1cccn1C (stereo not given),·,i,i,16.5%,·,i
